Screening data from PubChem.
Rows were chosen to be rich in hits. Some 3.7% of all compounds tested hit in one or more screens of this group.
Tau FP inhib = blocks human tau fibril formation measured by polarization. P10636. K18 P301L tau heparin fibrillization, Alexa594 FP, 6 h. Potency, µM (doses to about 57.7 µM), for the others: top-dose activity, negative = inhibition, most hits filed as inhibitors. 280,000 tested, 0.39% active. AID 1468; further: on the % scale 0 is the no-effect control and ±100 the full control effect; nearly all actives have a fitted effect of over 55% in size
Target sequence (P10636 561-689 P618L limits assumed): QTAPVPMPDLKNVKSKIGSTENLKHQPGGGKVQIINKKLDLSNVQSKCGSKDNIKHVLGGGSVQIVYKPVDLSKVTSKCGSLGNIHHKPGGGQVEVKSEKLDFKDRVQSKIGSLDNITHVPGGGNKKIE
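FP of Alexa 594-tau after heparin (20 uM) induction. Substrate: human K18 P301L, 15 uM unlabeled, 0.24 uM labeled. Buffer 100 mM sodium acetate pH 7. 6 hr, 37 C.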
Tau fluor cs = counter-screen for tau fibril formation inhibitors; Potency, µM (top dose mostly 57.7 µM), without a hit: top-dose activity change, negative = decrease; tau K18 P301L Alexa594 fluorescence, heparin fibrillization; 280,000 tested, 0.93% active; further: on the % scale 0 is the no-effect control and ±100 the full control effect; nearly all actives have a fitted effect of over 55% in size
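Human tau K18 P301L (15 uM unlabeled, 0.24 uM Alexa 594-labeled) in 100 mM sodium acetate pH 7 with 20 uM heparin, 6 hr at 37 C. ThT 30 uM added, 1 hr ambient; Alexa 594 FP and total fluorescence read at 555/632 nm.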
Tau ThT inhib = inhibitors of human tau fibril formation, thioflavin T binding | 270,000 tested, 2.1% active | Potency, µM (top dose mostly 57.4 µM), without a hit: top-dose activity, negative = inhibition, most hits filed as inhibitors | P10636 | recombinant tau K18 P301L, heparin-induced fibrillization, ThT fluorescence | AID 1460; further: on the % scale 0 is the no-effect control and ±100 the full control effect; nearly all actives have a fitted effect of over 55% in size
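Fibril formation assay: tau K18 P301L at 15 uM with trace Alexa 594 label, heparin inducer 20 uM, pH 7 sodium acetate buffer, 37 C for 6 hr; endpoint ThT signal.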
HTT cytoprotect = Huntington cell model cytoprotection by ATP luminescence. PC12 HTT-Q103 induced, cytoprotection, ATP luminescence, 40 h. Potency, µM (top dose mostly 56.4 µM), inactives show cytoprotection (ATP increase), usual class: activators. AID 1471. 230,000 tested, 0.14% active; further: % of control where 0% means no effect; nearly all actives have a fitted effect of over 45% in size
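ATP quantification (ATPlite) reports survival of PC12 cells in which tebufenozide, 100 nM final, switches on Htt exon 1 with 103 glutamines linked to GFP; compounds are titrated.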
HttQ103 aggreg = inhibitors of mutant huntingtin aggregate formation in PC12 cells; PC12 HttQ103-GFP aggregates, Acumen cytometry, 40 h; Potency, µM (highest dose often 46.1 µM), for inactives: top-dose activity change, negative = inhibition, usual class: inhibitors; AID 1688; 220,000 tested, 1.1% active; further: on the % scale 0 is the no-effect control and ±100 the full control effect; nearly all actives have a fitted effect of over 60% in size
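Multiplexed with ATP-based cell death, this channel scores GFP aggregates in PC12 cells expressing inducible HTTex1-Q103-GFP. Induction used 100 nM tebufenozide; compounds were tested in concentration series.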
Active calls of the source: *; ? = inconclusive; . = no result shown; [ ] = dose if it differs, or a comment. The call rests on the fitted dose curve; in most records, active means well fitted curve in the direction sought with a large enough effect; inconclusive means small, poorly fitted or top-dose-only effect, or another doubt; inactive means no such curve, though single readings can be large; an effect the other way counts as inactive or inconclusive. Potency means the concentration at half of the fitted maximal effect.

SMILES	Tau FP inhib	Tau fluor cs	Tau ThT inhib	HTT cytoprotect	HttQ103 aggreg
O=C(CSc1nc2ccsc2c(=O)n1Cc1ccccc1)NCC1CCCO1 (stereo unspecified)	3%	-2%	0%	-24%	-14%
c1ccc(-c2cc3c(ccc4nonc43)nn2)cc1	-3%	-5%	-8%	-7%	8%
COc1ccc(NC(=O)Nc2cc3oc4ccccc4c3cc2OC)cc1	?	8.9µM*[quencher]	?	-1%	21%
C=CCN1C(=O)C2(NC(=O)c3ccccc3N2)c2ccccc21 (stereo unspecified)	-9%	-4%	0%	-13%[10 µM]	-11%[9.22 µM]
CC(=O)c1ccc(N2CCN(C(=O)c3cc4c(s3)-c3ccccc3OC4)CC2)cc1	-1%	-26%	?	.	.
Cc1nc2ccccc2cc1OCc1ccc(Cl)cc1	-10%	-18%	?	.	7.9µM*
O=[N+]([O-])c1ccccc1/C=N\N1CCN(c2ccccc2)CC1	5%	?	11µM*	9%[10 µM]	29%[9.22 µM]
CCC/C=N/NC(=O)c1cc(Br)ccc1O	6%	-13%	?	23%[10 µM]	16µM*
COc1ccc(C2CC(=O)N3CN(c4ccc(C)c(Cl)c4)CSC3=C2C#N)cc1 (stereo unspecified)	?	-17%	32µM*	-12%	12%
FC(F)(F)c1cc(NC(=S)N2c3ccccc3-n3cccc3[C@H]2c2cccnc2)cc(C(F)(F)F)c1	.	.	.	12%[10 µM]	.
COc1ccc(Nc2cc(C(=O)NCCCN3CCN(c4ccc(OC)cc4)CC3)c3ccccc3n2)cc1	-2%	4µM*[quencher]	14µM*	.	.
N=C1Sc2ccccc2C2=NCCCN12	14µM*	-17%	7.1µM*	-38%[1.9 µM]	.
CCOc1ccccc1C(=O)N1CCCCC1CCN1CCOCC1 (stereo unspecified)	4%	-3%	3%	.	.
COc1cc(-c2nc(SCC(=O)Nc3ccc4c(c3)OCO4)c(-c3ccccc3)[nH]2)cc(OC)c1OC	2%	5.6µM*[quencher]	?	.	.
CCC(=O)c1ccc(NC(C)=O)cc1O	-5%	-11%	0%	1%[10 µM]	5%[9.22 µM]
Nc1c2ccccc2nc2ccccc12	-6%	-10%	?	-57%[10 µM]	?
Brc1ccc(C2Nc3cccc4cccc(c34)N2)s1	?	?	13µM*	-43%[10 µM]	-16%
CCC(C)N=C1SCC(C)(/C=N/O)S1 (stereo unspecified)	-10%	-11%	?	0%[0.074 µM]	-3%
Clc1ccc(CSc2nc(NCCc3ccccc3)c3ccccc3n2)cc1	-3%	-11%	-10%	.	.
Cc1cc(O)ccc1Nc1nc(-c2sc(N)nc2C)cs1	?	?	13µM*	9%[0.074 µM]	-23%
Cc1ccc(N2C(=O)C(Cl)=C(N3CCN(C)CC3)C2=O)c(C)c1	25µM*	?	14µM*	2%[1.9 µM]	3%
CC1CCC(C(C)C)C2=C1C(C#N)(C#N)C(C#N)(C#N)C(c1ccccc1)N2 (stereo unspecified)	-10%	?	22µM*	-4%	8%
COc1ccc(-c2nc3cnc(N4CCN(C)CC4)nc3n(C)c2=O)cc1	.	.	.	29%	.
C=C/C(C)=C/[C@]1(C)SC(=O)C(C)=C1O	.	.	.	-3%[1.9 µM]	.
CCC1CN(C(=O)N2CCC(C(=O)N3CCN(c4cccc(C)c4C)CC3)CC2)c2ccccc2O1 (stereo unspecified)	7%	5µM*[quencher]	-18%	.	.
SMILES	Tau FP inhib	Tau fluor cs	Tau ThT inhib	HTT cytoprotect	HttQ103 aggreg
Cc1ccco1	.	.	.	-16%	.
CN1CCN(/N=C/c2ccc(-c3ccc([N+](=O)[O-])cc3Cl)o2)CC1	11%	?	11µM*	-45%	1%
Cc1oc2ncn(CC(C)C)c(=O)c2c1C(=O)NCCCN1CCC(C)CC1	-3%	-7%	-4%	.	.
O=C1C=CC2(OCCCO2)C(Br)=C1CO	?	-10%	16µM*	-76%	.
COc1cccc(-c2nc(SCC(=O)NCC3CCCO3)c(-c3ccc(Cl)cc3)[nH]2)c1 (stereo unspecified)	9%	13µM*[quencher]	?	.	.
COc1cc2cc3c4c(cc(OC)c(OC)c4c2cc1OC)CCN3C	?	13µM*[quencher]	10µM*	-30%[1.9 µM]	.
Cc1ccc(C(=O)/C=C/c2cn(CC(O)CN3CCCCCC3)c3ccccc23)cc1 (stereo unspecified)	-21%	?	13µM*	.	.
CCN(c1ccccc1)S(=O)(=O)c1nnc(NC(=O)c2ccccc2)s1	6%	-17%	16µM*	.	.
CCOC(=O)CCN1C(=O)[C@H]2[C@H]3[C@H](O)[C@H](O)C/C(=N/OC[C@@H](O)COCc4ccco4)[C@H]3CC[C@@H]2C1=O	0%[11.6 µM]	0%[11.6 µM]	2%[11.5 µM]	?	.
CN(Cc1ccccc1)S(=O)(=O)c1ccc2[nH]c3c(c2c1)CCCCC3	?	3.5µM*[quencher]	0%	.	.
CCOC(=O)Cc1csc(NC(=O)c2csc(C)c2)n1	6%	-3%	-15%	-25%[0.074 µM]	3%
O=C(Cn1nc(Cc2cccnc2)c2ccccc2c1=O)Nc1ccc(F)c(Cl)c1	-21%	?	?	.	.
CCCCCC#CC[C@@H](O)/C=C/C=C/C=C\[C@@H](O)CCCC(=O)O	0%	-1%	1%	17%	.
CC(=O)c1cccc(NS(=O)(=O)c2ccc3[nH]c4c(c3c2)CCCCCC4)c1	5%	14µM*[quencher]	-7%	.	.
CN(C)c1ccc(NC(=O)CSc2nc(N)c(C(=O)Nc3ccc(N(C)C)cc3)s2)cc1	13%	13µM*[quencher]	2.5µM*	-75%	?
CCOC(=O)c1sc(NC(=O)CSc2nc3c(cc2C#N)CCCCC3)c(C#N)c1C	?	-25%	-19%	-25%	5.6µM*
CCCN1C2=C(C(=O)CC(C)(C)C2)C(c2ccc(F)cc2)C2=C1c1ccccc1C2=O (stereo unspecified)	5%	?	?	-2%	?
COc1ccc(/C=N/NC(=O)C[n+]2ccccc2)c(OC)c1	4%	2%	-2%	-35%	0%
CC(CO)(CO)Nc1ncnc2ccccc12	.	.	.	-6%[10 µM]	.
COc1ccc(-n2c(=O)c(CCc3ccccc3)nc3cnc(OC)nc32)cc1	.	.	.	-42%	.
C[C@@H](c1ccccc1)N1C(=O)[C@H]2[C@H]3[C@H](O)[C@H](O)C/C(=N/OCc4ccccc4)[C@H]3CC[C@@H]2C1=O	-11%[11.6 µM]	-11%[11.6 µM]	-2%[11.5 µM]	?	.
O=C1OC(=O)[C@@H]2[C@@H]1[C@@H]1CC[C@H]2O1	.	.	.	-75%	.
O=Cc1ccc(-c2ccccc2OC(F)(F)F)o1	-6%	-9%	-7%	6%[10 µM]	6%
COc1ccc2nc(NC(=O)c3cc(=O)c4ccccc4o3)sc2c1	-9%	-22%	0.89µM*	.	.
Nc1nn2c(-c3ccccc3)cc(=O)[nH]c2c1N=Nc1ccc(O)cc1	3%	5%	4%	-7%	13%[9.22 µM]
